Screens (PubChem)
DT40 TDP1 no CPT – qHTS for Inhibitors of human tyrosyl-DNA phosphodiesterase 1 (TDP1): qHTS in cells in absence of CPT | Potency, µM (top dose mostly 46.2 µM), for inactives: at the top dose activity change, negative = growth inhibition, actives largely listed as inhibitors | DT40 Tdp1-/- hTDP1 cells, no CPT, ATP luminescence, 48 h | hit rate 15% among 420,000; note: potency is the fitted concentration of half-maximal effect; % is set by controls: 0 for no effect and ±100 for the full control effect; nearly all actives have a fitted effect of over 55% in size
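Chicken DT40 Tdp1-/- cells complemented with human TDP1, screened without camptothecin (DMSO vehicle only), 400 cells/well. Compounds pin-transferred, cells incubated at 37 °C for at least 48 hr. Growth read as ATP-dependent luminescence (CellTiter-Glo, 30 min at RT).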
HepG2 viability – HepG2 cytotoxicity, counter-screen for TGF-b inhibitors | Potency, µM (series often up to 46.1 µM), inactives show top-dose activity change, negative = cytotoxicity, most hits filed as cytotoxic | hit rate 0.76% among 410,000 | HepG2 CAGA-GFP viability, ATP luminescence, 18 h; note: potency is the fitted concentration of half-maximal effect
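HepG2 CAGA-GFP cells (1000/well, DMEM with 1% FBS) received compound, then TGF-beta at 500 pg/mL final, and were incubated 18 hours at 37 degrees C. Viability was read by CellTiter-Glo luminescence. Media-only wells were set as complete cell-killing and DMSO as no toxicity.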
TGFb inhibitor – TGF-b pathway inhibition; HepG2 CAGA-GFP TGF-b/SMAD3 reporter, GFP fluorescence, 18 h; TGF-beta stimulated, 500 pg/mL final; Potency, µM (doses to about 46.1 µM), without a hit: top-dose activity, negative = inhibition, actives largely listed as inhibitors; hit rate 1.2% among 410,000; AID 588855; note: potency is the fitted concentration of half-maximal effect; % is set by controls: 0 for no effect and ±100 for the full control effect; nearly all actives have a fitted effect of over 65% in size
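First, reporter cells (HEPG2 CAGA-GFP) rested 2 h at 37 degrees C. Next, compounds were pinned in and TGF-beta added to 500 pg/mL final. After 18 h, GFP was imaged per cell and summed per well.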
TDP1 block – inhibitors of human tyrosyl-DNA phosphodiesterase TDP1. hit rate 0.28% among 350,000. Potency, µM (titrated, usually from 130 µM), inactives show at the top dose activity change, negative = inhibition, most hits filed as inhibitors. recombinant TDP1, AlphaScreen DNA substrate cleavage. Q9NUW8; note: potency is the fitted concentration of half-maximal effect; % is set by controls: 0 for no effect and ±100 for the full control effect; nearly all actives have a fitted effect of over 40% in size
Target sequence (Q9NUW8 whole entry, looked up): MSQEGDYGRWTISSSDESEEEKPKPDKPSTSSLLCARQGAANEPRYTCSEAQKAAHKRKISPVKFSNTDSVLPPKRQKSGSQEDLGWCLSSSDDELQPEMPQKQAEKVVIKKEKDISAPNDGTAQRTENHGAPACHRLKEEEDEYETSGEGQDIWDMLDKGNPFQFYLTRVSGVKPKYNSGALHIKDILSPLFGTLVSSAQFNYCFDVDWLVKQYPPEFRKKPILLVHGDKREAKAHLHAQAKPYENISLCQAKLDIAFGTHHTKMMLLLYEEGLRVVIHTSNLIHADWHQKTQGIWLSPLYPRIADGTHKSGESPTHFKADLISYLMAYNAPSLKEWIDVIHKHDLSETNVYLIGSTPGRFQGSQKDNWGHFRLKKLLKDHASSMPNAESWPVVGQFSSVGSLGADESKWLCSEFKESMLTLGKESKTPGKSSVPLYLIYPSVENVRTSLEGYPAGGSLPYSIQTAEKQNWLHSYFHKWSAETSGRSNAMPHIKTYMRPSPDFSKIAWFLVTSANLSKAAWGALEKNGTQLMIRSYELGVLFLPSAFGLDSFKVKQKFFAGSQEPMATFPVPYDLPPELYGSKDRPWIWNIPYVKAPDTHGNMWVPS
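Compounds were preincubated with Tdp1 (1 nM final) for 15 min at room temperature before substrate (15 nM final) started a 5 min reaction; beads (10 ug/ml final) were then added for 10 min before AlphaScreen detection.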
DT40 TDP1 CPT – DT40-hTDP1 cell growth loss with CPT | chicken DT40 Tdp1-/-;hTDP1 cells + 20 nM CPT, ATP luminescence, 48 h | Potency, µM (titrated, usually from 46.2 µM), for the others: at the top dose activity change, negative = growth inhibition, actives largely listed as inhibitors | hit rate 12% among 420,000; note: potency is the fitted concentration of half-maximal effect; % is set by controls: 0 for no effect and ±100 for the full control effect; nearly all actives have a fitted effect of over 55% in size
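Cell growth measured by CellTiter-Glo luminescence after a minimum 48 h, 37 C compound exposure with 20 nM CPT in Tdp1-knockout DT40 cells stably expressing hTDP1, seeded 400/well; qHTS titration format.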
IL-1B inflam inh – inhibitors of inflammasome signaling (IL-1 beta secretion) | THP-1 LPS/ATP IL-1B secretion, AlphaLISA, 16 h; stronger effect = lower value | activity change, % at 57.5 µM | hit rate 4.7% among 360,000 | AID 743279; in the data active = activity change below about -50%; inconclusive = mostly about -30% to -49%; note: % is set by controls: 0 for no effect and ±100 for the full control effect
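THP-1 cells pretreated 1 hr with compounds (up to 57.5 uM final), then stimulated with LPS (250 ng/mL final) plus ATP (1.25 mM final); secreted IL-1B measured by AlphaLISA after 16 hr, decreased signal indicating inhibition.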
Active calls of the source: *; ? = inconclusive; / = no result given; [ ] = remark or other dose. Rows were chosen to be rich in hits. Some 19% of all compounds tested hit in one or more screens of this group. Unless noted, calls come from the whole dose curve; as a rule, active = well fitted curve in the direction sought with a large enough effect; inconclusive = small, poorly fitted or top-dose-only effect, or another doubt; inactive = no such curve, though single readings can be large; an effect the other way counts as inactive or inconclusive.

SMILES	DT40 TDP1 no CPT	HepG2 viability	TGFb inhibitor	TDP1 block	DT40 TDP1 CPT	IL-1B inflam inh
COc1cc(OC)c(NC(=O)C2CCN(S(=O)(=O)c3ccc4c(c3)oc(=O)n4C)CC2)cc1Cl	0%	-10%	-23%	-1%	-6%	/
CC1(C(=O)NCc2cccc3ccccc23)CCN1C(=O)Cc1ccc(-c2ccccc2)cc1 (stereo unspecified)	?	-32%	?	/	?	-104*
CCOc1ccc(NC(=O)Nc2cccs2)cc1	18µM*	-46%	-9%	5%	10µM*	-11
Cc1ccc2c(Cl)c(C)c(N3CCOCC3)nc2n1	-17%	-9%	-10%	/	21%	15
CCN1CCCC1CNC(=O)c1ccc(Sc2ccccc2Cl)c([N+](=O)[O-])c1 (stereo unspecified)	?	-21%	3%	8%	?	-50*
CCOC(=O)c1c(S(=O)(=O)N2CCCC(C(=O)N3CCN(c4cccc(C)c4C)CC3)C2)c(C)n(C)c1C (stereo unspecified)	9.2µM*	-23%	0%	6%	7.3µM*	/
CCN(c1ccc(OC)cc1)S(=O)(=O)c1cc(-c2cc(C)no2)ccc1OC	?	-34%	-6%	3%	-15%	0
Oc1ccccc1C1C=C(c2ccc3c(c2)OCO3)NC(c2cccc(Br)c2)N1 (stereo unspecified)	/	-93%	?	2%	/	/
CN1/C(=C\C(=O)COC(=O)c2ccc(O)cc2)C(C)(C)c2ccccc21	16µM*	-76%	?	4%	15µM*	3
CC(=O)C1=C(O)C(=O)N(c2ccc(Br)cn2)C1c1cccc([N+](=O)[O-])c1 (stereo unspecified)	7%	-1%	4%	/	1%	-10
CCOc1ccccc1CNCCCSc1nnnn1C	-15%	-1%	-7%	7%	-1%	/
Cc1nc2c(OCc3ccc(C(F)(F)F)cc3)cccn2c1N(C)C(=O)CCC1CCCC1	?	-92%	?	/	?	-11
CC1CCc2c(sc(NC(=O)c3cc4nc(-c5ccc(Cl)cc5)cc(C(F)(F)F)n4n3)c2C#N)C1 (stereo unspecified)	-29%	14%	-8%	5%	-19%	/
OC(CNCCC(c1ccccc1)c1ccccc1)COc1ccccc1 (stereo unspecified)	13µM*	-109%	?	2%	13µM*	-105*
CCC(C)n1c(=O)c2sccc2n2c(CCCC(=O)Nc3ccc(F)cc3)nnc12 (stereo unspecified)	?	-18%	?	3%	?	/
Clc1ccc(CSc2nnc(-c3c[nH]c4ccccc34)o2)cc1	?	-69%	16µM*	4%	?	3
Cc1cc(C=C2C(=O)c3ccccc3C2=O)c(C)n1-c1ccc(Cl)cc1	?	-53%	6%	3%	-23%	7
COc1cccc(C2C=C(c3ccc(OC)cc3OC)Nc3nnnn32)c1 (stereo unspecified)	16µM*	-10%	-6%	0%	?	-5
O=C(Cc1ccc([N+](=O)[O-])cc1)N1N=C(C2CC2)CC1(O)C(F)(F)F (stereo unspecified)	?	-2%	-2%	2%	26µM*	26
CC(=O)C1=CCC(c2ccc(Br)cc2)N(S(=O)(=O)c2ccc(C)cc2)C1 (stereo unspecified)	?	-13%	?	/	18µM*	-52*
c1ccc(Nc2ncnc3sccc23)cc1	-14%	1%	31%	0%	-2%	6
CCN(Cc1ccccc1)C(c1cccc(C#N)c1)c1nnnn1C(C)(C)C (stereo unspecified)	23µM*	-45%	-23%	-2%	?	1
CCC1CN(CC(=O)NC(C)c2cn(C)nc2C)Cc2cc(OC)ccc2O1 (stereo unspecified)	-6%	/	/	/	9%[9.04 µM]	/
O=C(COC(=O)CC1c2ccccc2CCN1S(=O)(=O)c1ccccc1)Nc1ccccc1 (stereo unspecified)	21µM*	-11%	-4%	1%	?	0
N#CCC(=O)N/N=C\c1ccccc1OC/C=C/c1ccccc1	4.1µM*	-1%	-11%	0%	5.8µM*	-28
SMILES	DT40 TDP1 no CPT	HepG2 viability	TGFb inhibitor	TDP1 block	DT40 TDP1 CPT	IL-1B inflam inh
Cc1cccc(NC(=O)c2ccc3c(Cl)c4c(nc3c2)CCCC4)n1	21µM*	6%	?	3%	?	-22
CCOc1ccc(S(=O)(=O)N2CCCCC2)cc1NC(=O)Cc1cccs1	18µM*	1%	0%	6%	?	8
O=C(O)C1C2C=CC(CC2)C1C(=O)O (stereo unspecified)	-9%	-8%	-11%	10µM*	-27%	6
CC1Cc2ccccc2N1C(=O)CNCCCN(C)C (stereo unspecified)	-27%	27%	10%	-15%	11%	6
N#CC1(Cc2ccccc2)c2ccccc2C=CN1C(=O)c1ccccc1 (stereo unspecified)	?	6%	3%	5%	?	14
Cc1ccc(C(=O)CSc2nnc(COc3ccccc3)o2)cc1	-27%	6.3µM*	-5%	-3%	0%	-9
CC(C)Oc1ccc(C(CC(=O)O)c2ccc(F)cc2)cc1 (stereo unspecified)	-2%	0%	-2%	3%	23%	19
Cc1cccc(CCNC(=O)Cc2ccc(NC3=NC4CS(=O)(=O)CC4S3)cc2)c1 (stereo unspecified)	14%	8%	18%	/	8%	-19
Cn1cc(C(=O)c2ccc(Cl)cc2)cc1-c1nc2ccccc2n1C	18µM*	-22%	-4%	9%	13µM*	-72*
Cc1nn(CC(=O)Nc2cccc(C(F)(F)F)c2)c(=O)c2cccn12	-15%	8%	5%	4%	?	24
O=C(Nc1ccc(F)cc1F)c1cccc(C(=O)Nc2ccc(F)cc2F)n1	?	-25%	-8%	0%[56.1 µM]	?	14
COc1ccc(C2c3[nH]c4ccccc4c3C[C@H]3C(=O)N(C4CCN(Cc5ccccc5)CC4)CC(=O)N23)c(OC)c1 (stereo partly specified)	15µM*	1%	-7%	/	?	9
